# GPT2 inh: GPT2 alanine aminotransferase inhibition | AID 1671188 | Q8TD30 | Recombinant GPT2, coupled pyruvate oxidase/HRP Amplex Red fluorescence | Potency, µM (titrated, usually from 57.7 µM), for inactives: at the top dose activity change, negative = inhibition, usual class: inhibitors | actives 0.25% (n = 100,000); note: % is set by controls: 0 for no effect and ±100 for the full control effect; nearly all actives have a fitted effect of over 60% in size
# Target sequence (Q8TD30 whole entry, looked up): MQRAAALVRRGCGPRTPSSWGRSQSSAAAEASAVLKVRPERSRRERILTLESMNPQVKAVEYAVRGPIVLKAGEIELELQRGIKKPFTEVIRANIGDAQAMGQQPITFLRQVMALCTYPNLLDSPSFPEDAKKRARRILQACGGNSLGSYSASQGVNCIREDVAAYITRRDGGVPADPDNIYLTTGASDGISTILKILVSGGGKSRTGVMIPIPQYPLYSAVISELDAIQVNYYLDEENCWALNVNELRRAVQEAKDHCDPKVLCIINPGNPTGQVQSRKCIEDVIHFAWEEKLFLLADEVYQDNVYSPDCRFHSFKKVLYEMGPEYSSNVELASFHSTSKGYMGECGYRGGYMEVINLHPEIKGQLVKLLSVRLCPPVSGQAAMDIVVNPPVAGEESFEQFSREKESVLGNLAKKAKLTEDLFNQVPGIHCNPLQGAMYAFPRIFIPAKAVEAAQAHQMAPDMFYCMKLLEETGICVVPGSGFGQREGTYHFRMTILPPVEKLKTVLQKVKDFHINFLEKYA
#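 Inhibition is scored from Amplex Red fluorescence generated when pyruvate oxidase and HRP act on pyruvate released by GPT2. Reactions contain 10ng/uL enzyme, 250uM a-KG and 2mM L-alanine and run 30 min at room temperature.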
# NIH3T3 tox: kills NIH 3T3 cells; NIH 3T3 viability, CellTiter-Glo ATP luminescence, 48-72 h; Potency, µM (doses to about 96.7 µM), for the others: top-dose activity change, negative = cytotoxicity, usual class: inhibitors; actives 4.3% (n = 94,000); AID 1345082; note: % is set by controls: 0 for no effect and ±100 for the full control effect; nearly all actives have a fitted effect of over 55% in size
#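 Cells were seeded at 400 per well, treated with pin-transferred compound, and kept 48 or 72 hr at 37 °C before CellTiter-Glo addition and luminescence imaging of cellular ATP.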
# HEK cytotox: cytotoxic compounds in HEK 293 cells; HEK 293 viability, ATP luminescence (CellTiter-Glo), 48-72 h; actives 6.6% (n = 94,000); Potency, µM (doses to about 115 µM), inactives show at the highest dose activity change, negative = cytotoxicity, most hits filed as inhibitors; note: % is set by controls: 0 for no effect and ±100 for the full control effect; nearly all actives have a fitted effect of over 60% in size
#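 250 HEK 293 cells/well; compound by pintool; incubated 48 or 72 hr at 37 degree Celsius; CellTiter-Glo added, 10 min RT, luminescence imaged.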
# hNpr1 antagonist: human Npr1 receptor antagonism | P16066 | HEK293 hNpr1 GloSensor cGMP, ANP-stimulated luminescence | Potency, µM (titrated, usually from 46.3 µM), for inactives: at the highest dose activity change, negative = inhibition, most hits filed as inhibitors | actives 1.6% (n = 76,000); calls by dose curve; note: % is set by controls: 0 for no effect and ±100 for the full control effect; nearly all actives have a fitted effect of over 60% in size
#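 HEK293 cells stably expressing human Npr1 and cGMP GloSensor pGS-40F, loaded 2 h with 2% GloSensor reagent, given compound 30 min at room temperature. Luminescence read before and 20 min after 0.1 nM hNppA.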
# FLuc inh-1: inhibitors of firefly (Photinus pyralis) luciferase; P08659; purified P. pyralis luciferase, luminescence, biochemical; Potency, µM (titrated, usually from 115 µM), actives largely listed as inhibitors; actives 2.5% (n = 76,000); note: % is set by controls: 0 for no effect and ±100 for the full control effect; nearly all actives have a fitted effect of over 65% in size
#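 Inhibitors were tested against purified firefly luciferase in a biochemical, low-substrate format (both substrates at 10uM) and luminescence measured with a CCD imager.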
# FLuc SDR no ATP: stabilizes firefly luciferase without ATP; shares compounds with FLuc inh-1; Purified FLuc-C-HiBiT, Nano-Glo HiBiT luminescence, no ATP; Potency, µM (top dose mostly 32.7 µM), for inactives: at the highest dose activation (signal gain), actives largely listed as activators; actives 7.8% (n = 1,300); AID 1963318; note: nearly all actives have a fitted effect of over 55% in size
# FLuc SDR ATP: binders stabilizing firefly luciferase, plus ATP | Potency, µM (top dose mostly 32.7 µM), without a hit: at the top dose activation (gain of signal), most hits filed as activators | purified FLuc-C-HiBiT + ATP, HiBiT complementation luminescence | shares compounds with FLuc inh-1 | actives 8.7% (n = 1,300);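 note: signal reports ligand binding via conformational change of the enzyme rather than luciferase catalysis; % of control where 0% means no effect; nearly all actives have a fitted effect of over 55% in size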
# FLuc inh-2: firefly luciferase enzyme inhibition | purified FLuc-C-HiBiT enzyme, luciferin luminescence | shares compounds with FLuc inh-1 | Potency, µM (series often up to 32.7 µM), for inactives: at the top dose activity change, negative = inhibition, most hits filed as inhibitors | actives 42% (n = 1,300); note: % is set by controls: 0 for no effect and ±100 for the full control effect; nearly all actives have a fitted effect of over 70% in size
# Active calls of the source: *; i = inactive; ? = inconclusive; · = no result shown; [ ] = another dose, or the depositor's remark. Hits are enriched below; roughly 10% of the tested compounds scored in any of these assays. Unless noted, calls come from the whole dose curve; as a rule, active = well fitted curve in the direction sought with a large enough effect; inconclusive = small, poorly fitted or top-dose-only effect, or another doubt; inactive = no such curve, though single readings can be large; an effect the other way counts as inactive or inconclusive. Potency is the fitted concentration of half-maximal effect.
SMILES,GPT2 inh,NIH3T3 tox,HEK cytotox,hNpr1 antagonist,FLuc inh-1,FLuc SDR no ATP,FLuc SDR ATP,FLuc inh-2
COc1ccc(-c2cc(N3CCCC(NC(=O)c4ccncc4)C3)n[nH]2)cc1 (stereo unspecified),-17%,4%,?,-4%,13µM*,24%,17%,?
Cc1cc(C)cc(-c2ccc(CN3CCCC3C(=O)N3CCOCC3)cc2)c1 (stereo unspecified),i,?,?,·,·,·,·,·
CC(=O)c1cccc(-c2nc3ccccc3s2)c1,·,·,·,·,·,?,?,9.9µM*
O=C(NCCc1ccccc1Cl)c1ccc2c(c1)nc1n2CCCCC1,·,·,·,·,·,3.9µM*,?,1.1µM*
C[C@@H]1CN(C(=O)Cn2ccc(=O)[nH]c2=O)C[C@@]1(O)C1CCC1,i,-14%,-12%,0%,i,·,·,·
COc1ccc(F)cc1-c1cccc(C(=O)NCCNC(=O)c2ccc(C)cc2)c1,i,-32%,?,·,·,·,·,·
COc1ccc(-c2noc(Nc3ccc4c(c3)OCCO4)n2)cc1,i,1%,-4%,?,0.89µM*,?,?,1.6µM*
CC(=O)N1CCN(C(=O)C2(C)CCc3cnc(Nc4ccccc4)nc32)CC1 (stereo unspecified),0%[88.5 µM],?,-1%[172 µM],-3%[70.6 µM],i,·,·,·
O=C(c1cn2cc(-c3ccccc3)sc2n1)N1CCCCC1,?,-33%[138 µM],?,·,·,·,·,·
CCC(CC)C(=O)Nc1cccc(-c2nc3ccccc3s2)c1,·,·,·,·,·,26%,7%,?
Cc1cccc(NC(=O)c2c(N)sc3c2CCC(C)C3)c1 (stereo unspecified),·,·,·,·,·,8%,7%,?
N#Cc1c(-n2ncnc2-c2cccc(Br)c2)sc2c1CCCCC2,·,·,·,·,·,31%,?,3.1µM*
COc1cccc(S(=O)(=O)NCC2Cn3cccc3C(=O)N2C)c1 (stereo unspecified),2%,-16%,-8%,1%,i,·,·,·
O=C(Nc1ccccc1)N1CCC(C(=O)N2CCC(N3Cc4ccccc4C3=O)CC2)CC1,-10%,?,?,·,·,·,·,·
O=C(O)c1ccc(-c2noc(-c3ccccc3Cl)n2)cc1,·,·,·,·,·,30%,1.6µM*,1.1µM*
O=C(Nc1ccccc1)c1nc2c(o1)CCN(Cc1ccccc1)CC2,1%[88.5 µM],?,?,13µM*,1µM*,27%[49.3 µM],?,4.5µM*
CC(=O)NCCNC(=O)c1ccc2c(=O)n(CCc3ccccc3)c(=O)[nH]c2c1,·,·,·,·,·,10%,14%,?
Cc1nnc(CN(C)c2ccc(-c3nc(-c4cccc(Cl)c4)no3)cn2)o1,?,?,?,11µM*,1.1µM*,17%,18%,5µM*
Cc1cccc(OCCc2noc(C3CCCCN3C(=O)Nc3ccccc3)n2)c1 (stereo unspecified),i,?,?,·,·,·,·,·
O=C(NCCc1cccs1)c1cccc2c1CCN2C(=O)Nc1ccc(F)cc1,i,?,?,?,1.3µM*,20%,1.4µM*,0.79µM*
COc1cccc(-c2ccc(CN3CCCC(NC(=O)c4ccc(Cl)cc4)C3)cc2)c1 (stereo unspecified),4%,?,?,·,·,·,·,·
O=C(NC1CCCCC1)C1(CCO)CC12CCOCC2 (stereo unspecified),i,-6%,0%,·,·,·,·,·
OCC1CCN(c2ncnc3c2cnn3-c2ccccc2)CC1,·,·,·,·,·,21%,17%,?
Cc1ccc2oc([C@H]3CCN(Cc4cccs4)C3)nc2c1,0%[88.5 µM],?,100µM*,-23%[70.6 µM],10µM*,18%[49.3 µM],16%[49.3 µM],?
O=C(O)c1ccc(-c2noc(-c3ccccc3C(F)(F)F)n2)cc1,·,·,·,·,·,14%,?,?
COc1cccc2cc(-c3nnc(-c4ccc(Cl)cc4)o3)c(=O)oc12,·,·,·,·,·,17%,?,?
O=C1N(c2ccccc2)C[C@H]2CN(Cc3ccccc3)CCN12,i,-18%[138 µM],-26%[172 µM],-21%[70.6 µM],14µM*,10%[49.3 µM],11%[49.3 µM],?
Nc1ccc(-c2nc3ccccc3s2)cc1,·,·,·,·,·,?,?,1.8µM*
CNc1nccc(N2CCC(CC(=O)NCc3ccccn3)CC2)n1,-11%,-8%,?,0%,i,·,·,·
COc1ccc(CN2CCNc3cc(Nc4ccccc4)ncc3C2)cn1,0%[88.5 µM],56µM*,112µM*,-16%[70.6 µM],5µM*,22%[49.3 µM],16%[49.3 µM],?

# Screens deposited in PubChem by National Center for Advancing Translational Sciences (NCATS).
